Assay [1] can be described thus: yeast TOR pathway RPL19A-GFP modulators, primary screen, cell-based, S. cerevisiae, multiplex flow cytometry (AID 1862; in the data active = percent of DMSO control GFP below about 86%;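 note: lower values mimic rapamycin by blocking the RPL19A rise seen in DMSO cells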). Conditions: S. cerevisiae RPL19A-GFP strain, flow cytometry fluorescence, 3 h; at 10 µM; stronger effect = lower value. (Flow cytometry measures light scatter and fluorescence of single cells or particles in a stream.)
A short description of assay [2]: modulators of MEP2-GFP levels in yeast, primary screen, S. cerevisiae, multiplex flow cytometry (AID 1867;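 active = GFP response, as percent of the DMSO control, above the screen-wide mean plus 3 SD, about 139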;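 note: median GFP channel fluorescence of barcode-gated MEP2-GFP cells measured by flow cytometry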). The settings on record: S. cerevisiae MEP2-GFP strain, 3 h, at 10 µM, stronger effect = higher value, 100% means same as DMSO wells.
Assay [3] in a line: modulators of CIT2-GFP expression in yeast, primary screen, S. cerevisiae, GFP fusion, multiplex flow cytometry (AID 1870;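 active = percent response above a set limit, the screen-wide mean plus 3 SD, cut at about 130% in these data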;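 note: barcoded CIT2-GFP strain pooled with four other GFP strains with rapamycin as positive control; median GFP fluorescence per well over plate mean of DMSO wells so 100% = DMSO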). The settings on record: 3 h, at 10 µM, stronger effect = higher value.
Assay [4] in a line: modulators of LAP4-GFP expression in yeast, primary screen, S. cerevisiae, multiplex flow cytometry (AID 1873;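 active = GFP signal, as percent of the solvent control, above the screen mean plus 3 SD, about 149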). The settings on record: 3 h, at 10 µM, stronger effect = higher value.
Assay [5] is described as follows: modulators of AGP1-GFP expression in yeast TOR pathway, primary screen, cell-based, multiplex flow cytometry, S. cerevisiae (AID 1887;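 active = GFP signal above the screen-wide mean plus 3 SD, that is over about 124.5% of the solvent control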;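 note: AGP1-GFP fusion strain of S. cerevisiae within a five-strain barcoded multiplex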). The settings on record: 3 h, at 10 µM, stronger effect = higher value.
Assay [6] is described as follows: inhibitors of CD8+ T cell-vesicle binding, pilot screen, LFA-1/ICAM-1 modulator project, MLPCN validation set, flow cytometry (AID 2523).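 For vesicle binding response: mean PE anti-B7-1 fluorescence of CD8+ cells relative to row control; 100% = QL9-loaded vesicles with DMSO vehicle in the same plate row.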 The settings on record: 2C mouse CD8+ T cells, at 7 µM, stronger effect = lower value; double positive events: measured here: CD8+/vesicle+ event percentage.
Assay [7] deals with Integrin beta-1 (Homo sapiens) + Integrin alpha-4 (Homo sapiens) (UniProt P13612+P05556). Briefly: inhibition of HUTS-21 binding to VLA-4, pilot screen, VLA-4 allosteric modulator project, U937 cells, HUTS-21 mAb, flow cytometry, validation set (AID 2674;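 active = inhibition above 50%, about 3 SD of the validation set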;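 note: antibody binding induced by the VLA-4 ligand LDV present at three times its Kd; 0% = LDV ligand with antibody and no compound and 100% = antibody without LDV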). The settings on record: HUTS-21 LIBS mAb binding, at 6.7 µM, stronger effect = higher value, binding induced by LDV ligand.
Assay [8] can be described thus: superoxide lowering in aged yeast cells, pilot screen, validation compound set (AID 2706;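 active = superoxide response below 65% of plate, a cut near 3 SD across the whole screen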;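 note: yeast exposed to compound for one week at 30 degrees C before staining; 100% = mean of all compound wells on the same plate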). Conditions: S. cerevisiae aging, superoxide DHE fluorescence; at 10 µM; stronger effect = lower value.
In assay [9] the target is Beta-adrenergic receptor kinase 1 (Homo sapiens) (UniProt P25098). In words: GRK2 binders displacing RNA aptamer, biochemical, validation, human GRK2, bead flow cytometry (AID 488806;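 active = aptamer binding inhibition above 30%, about 3 SD of noise from non-fluorescent compounds; inactive = inhibition at or below 30%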). Conditions: bead-bound GRK2, FAM-aptamer displacement, at 10 µM, stronger effect = higher value.
Assay [10] addresses Beta-2 adrenergic receptor (Homo sapiens) (UniProt P07550). In words: beta2AR agonists driving receptor internalization, pilot screen, cell-based, FAP fluorogen, flow cytometry, validation set (AID 504459;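 active = percent response above 42, roughly 3 SD of non-fluorescent test compounds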;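 note: agonist-driven loss of surface beta2AR via internalization measured by FAP dye flow cytometry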). Conditions: Am2.2-beta2AR cells, FAP surface receptor flow cytometry; at 10 µM; stronger effect = higher value.
The target of assay [11] is AP-2 complex subunit beta (Homo sapiens) (UniProt P63010). Briefly: inhibitors of arrestin peptide binding to AP2, pilot screen, biochemical, validation set, GST-AP2 beads, flow cytometry (AID 504541;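 active = inhibition above 54%, about 3 SD of non-fluorescent compounds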;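 note: AP2 carries R879A mutation and is captured from E. coli lysate; bead-bound FITC arrestin peptide fluorescence measuring arrestin peptide binding to AP2; 0% = DMSO wells and 100% = excess unlabeled arrestin peptide control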). The settings on record: FITC arrestin peptide, at 10 µM, stronger effect = higher value, AP2 beta2 appendage fragment, R879A mutant.
Assay [12] can be described thus: yeast V-ATPase proton transport modulators, S. cerevisiae, pHLuorin, HTS validation (AID 504600; in the data active = response above about 15%;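 note: plate controls were DMSO for no effect and reference compound for full effect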). Conditions: S. cerevisiae pHLuorin cytosolic pH, at 10 µM, stronger effect = higher value.
Assay [13] deals with anti-desmoglein-3 scFv antibody binding to human DSG3. In words: inhibitors of anti-DSG3 scFv binding to DSG3, pilot screen, biochemical, validation compound set, bead-based, flow cytometry (AID 588368;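 active = binding below the plate cutoff, the plate median minus 3 SD, with a reading above zero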;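 note: signal is the median channel fluorescence of bead-bound GFP antibody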). Conditions: Protein G beads, DSG3-Fc, scFv-GFP binding, at 10 µM, stronger effect = lower value.
Assay [14] in a line: inhibitors of fungal efflux pumps CDR1, CDR2, MDR1, pilot screen, validation compound set, multiplex, phenotypic (AID 588506;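 active = efflux inhibition above 0.42, the validation set average plus 4 SD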;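 note: Nile Red retained in cells so higher fluorescence means more efflux inhibition; 0 = negative control wells and 1 = enniatin B 25 µM full block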). Conditions: S. cerevisiae pump-expressing triplex, Nile Red efflux flow cytometry; at 10 µM; stronger effect = higher value; the pumps come from Candida albicans.
Assay [15] concerns the target ATP-binding cassette sub-family B member 6 (Homo sapiens) (UniProt Q9NP58). In words: ABCB6 transporter inhibitors, pilot screen, K562-ABCB6 cells, flow cytometry, validation set (AID 588550;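 active = inhibition above the screen-wide mean plus 3 SD, about 51%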;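 note: 0% = DMSO wells and 100% = benzethonium chloride 70 µM positive control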). Conditions: K562-ABCB6 porphyrin accumulation, 1 h, at 10 µM, stronger effect = higher value.
Assay [16] can be described thus: promoters of myeloid differentiation in arrested cells, primary screen, cell-based, GFP/MAC1 double positive, flow cytometry, validation set (AID 588685;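 active = differentiation response of at least 50%, scaled between solvent and reference control, from cells with both markers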;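 note: compound exposure lasts four days before antibody staining and flow analysis; 0% = DMSO wells and 100% = 5 µM fulvestrant positive control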). Conditions: ER-HoxA9 marrow cells, stronger effect = higher value, normalized: vehicle 0, fulvestrant 100.

Inconclusive results are not listed. The source made the active and inactive calls.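 Rule for the calls, unless noted: active = response below a set limit, under 55% cells CD8-positive and vesicle-bound, and CD8 cells' 90th-percentile brightness under 279; inactive = the rest.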

Eight compounds from PubChem BioAssay can be followed below.

For orientation: inhibition means the relative decrease from the control value, in per cent.

Sequence of ATP-binding cassette sub-family B member 6 (Homo sapiens) (Q9NP58 whole entry, looked up): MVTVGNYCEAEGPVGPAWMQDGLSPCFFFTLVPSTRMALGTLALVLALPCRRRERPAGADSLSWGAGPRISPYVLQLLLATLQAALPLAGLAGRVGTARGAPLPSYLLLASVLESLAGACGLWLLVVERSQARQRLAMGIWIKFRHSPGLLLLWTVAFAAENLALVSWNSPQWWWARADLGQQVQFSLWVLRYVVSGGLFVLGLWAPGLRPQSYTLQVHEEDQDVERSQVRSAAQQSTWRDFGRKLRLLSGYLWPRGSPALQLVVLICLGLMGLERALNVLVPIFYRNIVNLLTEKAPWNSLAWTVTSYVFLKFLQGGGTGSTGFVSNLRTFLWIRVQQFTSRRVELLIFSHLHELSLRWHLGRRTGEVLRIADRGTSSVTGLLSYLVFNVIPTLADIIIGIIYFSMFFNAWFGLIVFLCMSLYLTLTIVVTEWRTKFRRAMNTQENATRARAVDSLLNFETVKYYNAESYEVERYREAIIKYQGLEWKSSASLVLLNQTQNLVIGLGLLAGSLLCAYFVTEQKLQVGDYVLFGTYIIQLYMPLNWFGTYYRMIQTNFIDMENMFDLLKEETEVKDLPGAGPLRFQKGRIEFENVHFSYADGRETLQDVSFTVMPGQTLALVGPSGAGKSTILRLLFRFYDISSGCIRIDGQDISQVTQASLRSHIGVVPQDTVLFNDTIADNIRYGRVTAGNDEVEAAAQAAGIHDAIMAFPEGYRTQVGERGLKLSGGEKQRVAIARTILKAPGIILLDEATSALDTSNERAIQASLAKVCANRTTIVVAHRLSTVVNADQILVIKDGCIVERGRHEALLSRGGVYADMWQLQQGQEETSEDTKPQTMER
Sequence of Beta-2 adrenergic receptor (Homo sapiens) (P07550 whole entry, looked up): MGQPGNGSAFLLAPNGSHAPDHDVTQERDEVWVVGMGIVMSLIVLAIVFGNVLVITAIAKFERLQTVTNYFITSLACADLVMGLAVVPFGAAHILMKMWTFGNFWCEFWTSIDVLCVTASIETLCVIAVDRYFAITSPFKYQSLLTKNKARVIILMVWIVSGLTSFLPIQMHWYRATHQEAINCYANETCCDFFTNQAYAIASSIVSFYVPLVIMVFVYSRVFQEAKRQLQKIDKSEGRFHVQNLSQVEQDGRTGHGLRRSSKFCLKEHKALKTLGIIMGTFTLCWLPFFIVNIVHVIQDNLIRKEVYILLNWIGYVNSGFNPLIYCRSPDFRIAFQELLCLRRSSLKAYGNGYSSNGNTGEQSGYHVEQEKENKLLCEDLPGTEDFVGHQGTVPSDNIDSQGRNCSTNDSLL
Sequence of AP-2 complex subunit beta (Homo sapiens) (P63010 whole entry, looked up, the tested form may be a part, one chain of several): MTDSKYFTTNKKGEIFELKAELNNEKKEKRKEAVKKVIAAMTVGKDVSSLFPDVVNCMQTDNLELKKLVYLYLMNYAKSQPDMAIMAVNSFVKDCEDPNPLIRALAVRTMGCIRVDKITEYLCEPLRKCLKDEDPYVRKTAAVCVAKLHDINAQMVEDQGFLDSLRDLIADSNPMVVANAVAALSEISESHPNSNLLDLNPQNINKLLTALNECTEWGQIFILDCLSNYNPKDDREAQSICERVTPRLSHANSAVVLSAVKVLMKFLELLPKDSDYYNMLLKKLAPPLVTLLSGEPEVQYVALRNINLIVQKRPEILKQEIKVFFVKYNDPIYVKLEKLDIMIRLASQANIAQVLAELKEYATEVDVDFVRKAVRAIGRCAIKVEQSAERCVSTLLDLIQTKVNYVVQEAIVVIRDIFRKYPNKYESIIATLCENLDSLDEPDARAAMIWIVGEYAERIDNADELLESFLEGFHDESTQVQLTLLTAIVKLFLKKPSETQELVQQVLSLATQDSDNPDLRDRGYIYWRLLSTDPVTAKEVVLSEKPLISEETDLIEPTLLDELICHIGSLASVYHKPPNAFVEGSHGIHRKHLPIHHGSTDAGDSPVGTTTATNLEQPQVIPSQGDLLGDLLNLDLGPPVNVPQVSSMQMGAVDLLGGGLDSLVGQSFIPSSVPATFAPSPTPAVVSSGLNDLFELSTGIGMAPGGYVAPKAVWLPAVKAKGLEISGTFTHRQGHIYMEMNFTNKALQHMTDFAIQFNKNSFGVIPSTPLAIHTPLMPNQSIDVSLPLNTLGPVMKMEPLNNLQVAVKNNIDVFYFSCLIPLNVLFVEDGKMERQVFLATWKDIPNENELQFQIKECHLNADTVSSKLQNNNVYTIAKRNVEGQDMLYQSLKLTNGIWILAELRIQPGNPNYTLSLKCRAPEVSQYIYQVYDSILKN
Sequence of Beta-adrenergic receptor kinase 1 (Homo sapiens) (P25098 whole entry, looked up): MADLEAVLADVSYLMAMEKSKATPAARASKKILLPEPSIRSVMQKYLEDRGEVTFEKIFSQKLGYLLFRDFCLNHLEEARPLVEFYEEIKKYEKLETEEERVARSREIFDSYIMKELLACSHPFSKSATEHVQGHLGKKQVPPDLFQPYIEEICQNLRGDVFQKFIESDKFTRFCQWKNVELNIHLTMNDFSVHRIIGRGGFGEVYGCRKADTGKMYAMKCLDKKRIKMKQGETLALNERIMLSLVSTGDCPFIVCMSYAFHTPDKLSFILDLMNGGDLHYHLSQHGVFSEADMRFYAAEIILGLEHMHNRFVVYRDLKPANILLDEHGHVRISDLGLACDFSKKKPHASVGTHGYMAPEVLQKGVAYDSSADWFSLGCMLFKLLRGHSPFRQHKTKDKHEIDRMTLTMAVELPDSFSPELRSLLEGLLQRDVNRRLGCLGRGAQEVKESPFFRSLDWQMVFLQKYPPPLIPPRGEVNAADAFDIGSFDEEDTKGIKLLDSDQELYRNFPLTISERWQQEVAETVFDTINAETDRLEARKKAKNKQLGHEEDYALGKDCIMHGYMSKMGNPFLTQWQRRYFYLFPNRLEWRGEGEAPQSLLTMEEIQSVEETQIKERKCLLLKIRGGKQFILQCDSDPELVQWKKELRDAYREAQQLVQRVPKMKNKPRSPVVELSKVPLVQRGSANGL
Sequence of Integrin beta-1 (Homo sapiens) + Integrin alpha-4 (Homo sapiens) (P05556 whole entry, looked up): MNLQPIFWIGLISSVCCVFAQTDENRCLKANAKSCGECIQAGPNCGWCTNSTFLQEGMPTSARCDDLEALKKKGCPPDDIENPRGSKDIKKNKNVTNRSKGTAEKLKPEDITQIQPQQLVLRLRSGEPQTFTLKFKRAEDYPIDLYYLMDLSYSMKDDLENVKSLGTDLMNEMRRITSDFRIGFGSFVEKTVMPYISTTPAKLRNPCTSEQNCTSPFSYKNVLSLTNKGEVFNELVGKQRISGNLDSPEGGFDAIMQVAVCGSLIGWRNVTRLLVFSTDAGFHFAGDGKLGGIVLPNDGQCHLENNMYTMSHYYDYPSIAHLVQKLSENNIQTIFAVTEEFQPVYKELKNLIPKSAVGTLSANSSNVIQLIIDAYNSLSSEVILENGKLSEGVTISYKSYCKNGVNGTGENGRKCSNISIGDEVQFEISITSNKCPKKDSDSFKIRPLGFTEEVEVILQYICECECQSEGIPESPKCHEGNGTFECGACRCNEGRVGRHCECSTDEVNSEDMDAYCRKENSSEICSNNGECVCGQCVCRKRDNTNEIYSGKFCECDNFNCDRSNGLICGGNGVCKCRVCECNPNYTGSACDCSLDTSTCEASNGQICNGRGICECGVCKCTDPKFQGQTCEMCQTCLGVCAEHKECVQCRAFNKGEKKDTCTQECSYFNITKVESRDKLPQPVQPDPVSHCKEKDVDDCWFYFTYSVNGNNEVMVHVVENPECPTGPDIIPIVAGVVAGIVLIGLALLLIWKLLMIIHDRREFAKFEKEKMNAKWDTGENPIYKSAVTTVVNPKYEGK
Sequence of Integrin beta-1 (Homo sapiens) + Integrin alpha-4 (Homo sapiens) (P13612 whole entry, looked up): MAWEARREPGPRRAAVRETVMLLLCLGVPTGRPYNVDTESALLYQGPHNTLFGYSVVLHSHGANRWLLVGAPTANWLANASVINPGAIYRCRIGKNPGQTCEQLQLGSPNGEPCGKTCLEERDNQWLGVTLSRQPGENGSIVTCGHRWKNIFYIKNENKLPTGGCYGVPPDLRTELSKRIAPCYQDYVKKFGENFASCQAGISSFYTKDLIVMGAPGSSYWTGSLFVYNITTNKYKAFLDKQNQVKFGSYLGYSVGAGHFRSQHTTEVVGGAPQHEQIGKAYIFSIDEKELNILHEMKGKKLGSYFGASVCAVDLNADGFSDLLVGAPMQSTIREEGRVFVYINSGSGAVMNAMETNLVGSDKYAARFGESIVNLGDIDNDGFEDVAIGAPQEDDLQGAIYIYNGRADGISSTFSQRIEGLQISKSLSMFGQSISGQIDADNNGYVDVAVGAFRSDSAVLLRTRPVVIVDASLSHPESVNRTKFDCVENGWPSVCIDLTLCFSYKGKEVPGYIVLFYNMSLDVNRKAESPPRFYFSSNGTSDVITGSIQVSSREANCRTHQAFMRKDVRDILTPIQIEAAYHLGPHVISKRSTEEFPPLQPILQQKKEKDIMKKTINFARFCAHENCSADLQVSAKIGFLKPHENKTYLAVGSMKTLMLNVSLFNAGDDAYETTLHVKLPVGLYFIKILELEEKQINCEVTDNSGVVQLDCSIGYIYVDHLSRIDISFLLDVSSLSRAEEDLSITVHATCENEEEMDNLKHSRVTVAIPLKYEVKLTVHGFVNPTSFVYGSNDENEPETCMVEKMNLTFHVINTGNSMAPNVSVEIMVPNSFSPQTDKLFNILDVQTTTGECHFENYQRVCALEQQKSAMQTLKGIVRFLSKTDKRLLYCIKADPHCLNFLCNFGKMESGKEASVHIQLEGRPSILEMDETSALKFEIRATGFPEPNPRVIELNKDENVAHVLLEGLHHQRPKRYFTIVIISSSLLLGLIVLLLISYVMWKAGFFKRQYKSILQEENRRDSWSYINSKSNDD

Consider `Cn1cc(CN2CCC(C(=O)N3CCCCC3)CC2)c(-c2ccccc2F)n1`, for which the percent of DMSO control GFP in [1] is 95.9% (inactive). Moreover, the GFP response vs DMSO in [2] is 137% (inactive); in assay [4], 85.8% (inactive). Besides, the percent response of DMSO control in assay [3] is 104% (inactive). Moreover, the GFP response, % of DMSO in assay [5] was 94.2% (inactive). In addition, the double positive events in [6] came to 63.2%. Moreover, the vesicle binding response in assay [6] is 131% (inactive). In addition, the inhibition in assay [7] was 5.49% (inactive); in assay [11] it was 0.65% (inactive); in [15] it was 16% (inactive). The superoxide response (% of plate) in [8] was 92.8% (inactive). In addition, the aptamer binding inhibition in [9] was 4% (inactive). Further, the results for the response in assay [10] and in assay [12] were -5.43% (inactive) and -1.21% (inactive), respectively. In addition, the binding (% of control) in [13] is 104% (inactive). Also, the efflux inhibition (fraction of control) in assay [14] is -0.02 (inactive). Moreover, the differentiation response in [16] was 0% (inactive).
On to `Cc1ccc2c(c1)c(=O)c1c3n2CCN(C(=O)CCl)C3CC1` (stereo unspecified), for which, in assay [1], the percent of DMSO control GFP was 96.3% (inactive). Besides, the results for the GFP response vs DMSO in assay [2] and in assay [4] were 102% (inactive) and 106% (inactive), respectively. The percent response of DMSO control in [3] was 97% (inactive). Also, the GFP response, % of DMSO in assay [5] was 111% (inactive). In assay [6], this compound showed a double positive events of 58.2%. Moreover, in [6], the vesicle binding response was 198% (inactive). Also, the inhibition in assay [7] is -10.5% (inactive); in [11], 20.6% (inactive); in assay [15], 1% (inactive). Besides, the superoxide response (% of plate) in [8] is 108% (inactive). Further, the aptamer binding inhibition in assay [9] was 18% (inactive). Further, the response in [10] was -25.7% (inactive); in assay [12], -19.6% (inactive). The binding (% of control) in assay [13] was 96.7% (inactive). The efflux inhibition (fraction of control) in assay [14] is 0.46 (active). Besides, the differentiation response in assay [16] is 0.92% (inactive).
As to `COc1ccc(C2NC(C(=O)O)Cc3c2[nH]c2ccccc32)cc1CN1CCN(c2ccc(F)cc2)CC1` (stereo unspecified), the percent of DMSO control GFP in [1] was 104% (inactive). In addition, the figures for the GFP response vs DMSO in assay [2] and in assay [4] were 98.3% (inactive) and 102% (inactive), respectively. Besides, the percent response of DMSO control in assay [3] was 113% (inactive). The GFP response, % of DMSO in assay [5] was 104% (inactive). This compound also yielded a double positive events in assay [6] of 63.4%. For the same compound, the vesicle binding response in assay [6] was 242% (inactive). Also, the inhibition in assay [7] was -0.45% (inactive); in assay [11], -4.95% (inactive); in assay [15], 1% (inactive). In assay [8], the superoxide response (% of plate) was 94.5% (inactive). Besides, the aptamer binding inhibition in assay [9] is -6% (inactive). For the same compound, the response in assay [10] is 6.62% (inactive); in assay [12] it was 2.85% (inactive). Further, the binding (% of control) in assay [13] was 102% (inactive). The efflux inhibition (fraction of control) in [14] was -0.07 (inactive). Further, the differentiation response in assay [16] was 1.22% (inactive).
Turning to `Nc1nnc(CSCc2ccc(Cl)cc2Cl)s1`, in assay [1], the percent of DMSO control GFP is 101% (inactive). Further, the GFP response vs DMSO in [2] is 98.7% (inactive); in [4] it was 105% (inactive). For the same compound, in [3], the percent response of DMSO control is 105% (inactive). In assay [5], the GFP response, % of DMSO was 105% (inactive). In [6], this compound displayed a double positive events of 58.8%. Further, the vesicle binding response in assay [6] was 162% (inactive). The results for the inhibition in assay [7], in assay [11] and in assay [15] were -11.8% (inactive), 5.12% (inactive) and 0% (inactive), respectively. Moreover, the superoxide response (% of plate) in assay [8] was 95.2% (inactive). Further, the aptamer binding inhibition in assay [9] is -1% (inactive). The results for the response in assay [10] and in assay [12] were -6.41% (inactive) and 3.83% (inactive), respectively. Further, the binding (% of control) in assay [13] is 112% (inactive). The efflux inhibition (fraction of control) in [14] is 0.47 (active). Also, the differentiation response in assay [16] was 10.1% (inactive).
`COc1ccc2c(c1)c(=O)oc1cc3occ(C(C)(C)C)c3cc12`: the percent of DMSO control GFP in assay [1] was 103% (inactive). Besides, the values for the GFP response vs DMSO in assay [2] and in assay [4] were 105% (inactive) and 109% (inactive), respectively. Moreover, the percent response of DMSO control in assay [3] is 103% (inactive). In [5], the GFP response, % of DMSO was 108% (inactive). In assay [6], this compound had a double positive events of 60%. Moreover, in assay [6], the vesicle binding response is 138% (inactive). For the same compound, the figures for the inhibition in assay [7], in assay [11] and in assay [15] were 9.95% (inactive), 42.4% (inactive) and 0% (inactive), respectively. In addition, in [8], the superoxide response (% of plate) is 92.5% (inactive). The aptamer binding inhibition in assay [9] was 0% (inactive). The response is -15.7% (inactive) in assay [10] and 29.4% (active) in assay [12]. In addition, in assay [13], the binding (% of control) was 93.8% (inactive). Further, in assay [14], the efflux inhibition (fraction of control) is 0.21 (inactive). Also, the differentiation response in assay [16] was -14.8% (inactive).
Regarding `COc1ccc2c(c1OC)C(=O)N1C2SC[C@H]1C(=O)NC1CC(C)(C)NC(C)(C)C1` (stereo partly specified), the percent of DMSO control GFP in assay [1] is 99.8% (inactive). The GFP response vs DMSO was 133% (inactive) in [2] and 84.7% (inactive) in assay [4]. Further, the percent response of DMSO control in assay [3] is 111% (inactive). The GFP response, % of DMSO in [5] was 93.1% (inactive). In addition, the double positive events in [6] is 48.3%. Besides, the vesicle binding response in assay [6] was 17.2% (active). Besides, the values for the inhibition in assay [7], in assay [11] and in [15] were 1.61% (inactive), 39.2% (inactive) and 1% (inactive), respectively. Further, in [8], the superoxide response (% of plate) is 91.6% (inactive). Also, in assay [9], the aptamer binding inhibition was 6% (inactive). In addition, the response was 3.43% (inactive) in [10] and -0.76% (inactive) in [12]. Further, the binding (% of control) in assay [13] was 103% (inactive). Besides, the efflux inhibition (fraction of control) in assay [14] was 0.09 (inactive). Moreover, in [16], the differentiation response is 30.3% (inactive).
Take `O=C(CC1(O)C(=O)Nc2ccccc21)c1ccccc1O` (stereo unspecified): the percent of DMSO control GFP in [1] was 100% (inactive). In addition, the GFP response vs DMSO in assay [2] was 104% (inactive); in assay [4], 103% (inactive). In addition, the percent response of DMSO control in [3] is 97.8% (inactive). Further, the GFP response, % of DMSO in assay [5] is 101% (inactive). The same compound gave a double positive events in [6] of 61.5%. Moreover, in assay [6], the vesicle binding response is 195% (inactive). In addition, the inhibition in assay [7] was -6.68% (inactive); in assay [11], -2.48% (inactive); in assay [15], 3% (inactive). Also, the superoxide response (% of plate) in assay [8] is 102% (inactive). Also, the aptamer binding inhibition in [9] was 3% (inactive). Moreover, the response is 5.92% (inactive) in assay [10] and 17.1% (active) in assay [12]. Moreover, the binding (% of control) in assay [13] is 99.5% (inactive). Moreover, in assay [14], the efflux inhibition (fraction of control) is -0.04 (inactive). In addition, the differentiation response in assay [16] was 12.9% (inactive).
Turning to `Cc1cccc(NC(=O)c2cc3ccccc3o2)c1`, in assay [1], the percent of DMSO control GFP was 94.6% (inactive). Moreover, the GFP response vs DMSO is 115% (inactive) in assay [2] and 90.8% (inactive) in assay [4]. Moreover, in [3], the percent response of DMSO control is 112% (inactive). For the same compound, the GFP response, % of DMSO in assay [5] was 86.3% (inactive). This compound returned a double positive events in assay [6] of 69.2%. Moreover, the vesicle binding response in assay [6] is 162% (inactive). Moreover, the inhibition in assay [7] was 5.49% (inactive); in [11] it was 1.31% (inactive); in [15], 17% (inactive). Moreover, the superoxide response (% of plate) in [8] was 90.5% (inactive). The aptamer binding inhibition in assay [9] is 2% (inactive). Further, the figures for the response in [10] and in [12] were -1.7% (inactive) and -0.5% (inactive), respectively. Besides, the binding (% of control) in assay [13] was 102% (inactive). Further, the efflux inhibition (fraction of control) in [14] was -0.24 (inactive). Moreover, the differentiation response in assay [16] is 3.28% (inactive).
